According to the antibiotic and cytotoxicity screens of Wong et al. (2023):
Hit rate of the full screen: of about 39,000 compounds, about 3,300 (8.5%) were called active. This is one part of a sample in which actives are shown more often than they occur.

test system: HepG2; experiment: cytotoxicity call (relative viability < 0.9); conditions: 10 µM

SMILES	cytotoxicity call
O=C(CCCCCCC(=O)NO)NO	inactive
C[C@@H]1CCCCO[C@H](CN(C)CC2CCCCC2)[C@@H](C)CN([C@H](C)CO)C(=O)c2cc(NC(=O)Nc3ccc4c(c3)OCO4)ccc2O1	inactive
C[N+](C)(C)[C@@H]1[C@H]2OC[C@H](O)[C@H]2O[C@@H]1O	inactive
C[C@@H]1CCCCO[C@@H](CN(C)Cc2ccc(C(=O)O)cc2)[C@H](C)CN([C@@H](C)CO)C(=O)c2cc(NS(=O)(=O)c3cccs3)ccc2O1	inactive
C[C@@H]1CN([C@H](C)CO)C(=O)Cc2cc(NC(=O)Nc3cccc4ccccc34)ccc2O[C@H]1CN(C)Cc1ccc(C(F)(F)F)cc1	inactive
C[C@@H]1CCCCO[C@@H](CN(C)C(=O)c2ccccc2)[C@H](C)CN([C@H](C)CO)C(=O)c2cc(NC(=O)Nc3ccc(F)cc3)ccc2O1	inactive
COc1ccc(S(=O)(=O)N(C)C[C@H]2Oc3c(NS(=O)(=O)c4ccc(C)cc4)cccc3C(=O)N([C@@H](C)CO)C[C@@H]2C)cc1	inactive
CN1CCc2nc(C(=O)N[C@@H]3C[C@@H](C(=O)N(C)C)CC[C@@H]3NC(=O)C(=O)Nc3ccc(Cl)cn3)sc2C1	inactive
COCC(=O)Nc1ccc2c(c1)C(=O)N(C)C[C@H](OC)[C@@H](C)CN(C(=O)Cc1ccccn1)[C@@H](C)CO2	inactive
CC(=O)O[C@H](C[C@H](O)[C@@](C)(CCC=C(C)C)O[C@H]1O[C@@H](CO)[C@@H](O)[C@@H](O)[C@@H]1O)/C(C)=C/COC[C@@H](O)[C@@H](O)[C@@H](O)[C@@H](O)CO	inactive
COc1ccc(S(=O)(=O)N2C[C@@H](O)COC[C@H]3O[C@@H](CC(=O)NCc4ccc(Cl)c(Cl)c4)CC[C@@H]32)cc1	active
COC(=O)[C@H]1CCCNC1=O	inactive
C[C@@H]1CN([C@H](C)CO)C(=O)c2cc(NC(=O)CCC(F)(F)F)ccc2O[C@@H](C)CCCCO[C@@H]1CN(C)Cc1ccc(C(F)(F)F)cc1	inactive
O=C(C[C@H]1CC[C@@H]2[C@H](COC[C@H](O)CN2C(=O)Nc2ccc(Cl)c(Cl)c2)O1)NCc1ccncc1	inactive
C[C@@H]1CCCCO[C@@H](CN(C)C(=O)NC2CCCCC2)[C@H](C)CN([C@@H](C)CO)C(=O)c2cc(NC(=O)Nc3ccc(C(F)(F)F)cc3)ccc2O1	inactive
C[C@@H]1CN([C@@H](C)CO)C(=O)c2c(c3ccccc3n2C)-c2ccccc2CO[C@H]1CN(C)C(=O)Nc1ccc(-c2ccccc2)cc1	inactive
CC(C)(c1cc(Br)c(O)c(Br)c1)c1cc(Br)c(O)c(Br)c1	inactive
C[C@H](CCC(=O)NCC(=O)NCCS(=O)(=O)O)[C@H]1CC[C@H]2[C@@H]3[C@H](O)C[C@@H]4C[C@H](O)CC[C@]4(C)[C@H]3C[C@H](O)[C@]12C	active
C[C@H](CO)N1C[C@H](C)[C@H](CN(C)C(=O)Nc2cccc3ccccc23)Oc2ccc(NC(=O)C3CCCCC3)cc2CC1=O	active
COc1ccc(NC(=O)Nc2ccc3c(c2)C(=O)N([C@H](C)CO)C[C@H](C)[C@@H](CN(C)Cc2ccc(C(F)(F)F)cc2)OCCCC[C@H](C)O3)cc1	inactive
C[C@H](CO)N1C[C@H](C)[C@H](CN(C)CC2CCCCC2)Oc2ccc(NC(=O)Cc3cn(C)c4ccccc34)cc2CC1=O	inactive
COc1ccc(NC(=O)N(C)C[C@@H]2OCCCC[C@@H](C)Oc3ccc(NC(=O)c4ccccc4)cc3C(=O)N([C@H](C)CO)C[C@H]2C)cc1	active
COc1cccc(S(=O)(=O)N2C[C@@H](O)COC[C@@H]3O[C@H](CC(=O)N4CCN(C)CC4)CC[C@H]32)c1	inactive
COc1ccc(S(=O)(=O)Nc2cccc3c2O[C@@H](CN(C)C(=O)Nc2c(C)noc2C)[C@H](C)CN([C@H](C)CO)C3=O)cc1	inactive

SMILES	cytotoxicity call
COc1ccc(CN(C)C[C@H]2OCCCC[C@H](C)Oc3ccc(NS(=O)(=O)c4ccc(C)cc4)cc3C(=O)N([C@H](C)CO)C[C@H]2C)cc1	inactive
C[C@@H]1CN([C@@H](C)CO)C(=O)c2cc(NC(=O)Nc3cccc4ccccc34)ccc2O[C@@H](C)CCCCO[C@H]1CN(C)C(=O)Nc1cccc2ccccc12	inactive
C[C@@H]1CN([C@@H](C)CO)C(=O)c2cc(NS(=O)(=O)c3cn(C)cn3)ccc2O[C@@H](C)CCCCO[C@H]1CN(C)C(=O)Nc1cccc2ccccc12	inactive
C[C@@H]1CN([C@H](C)CO)C(=O)CCCn2cc(nn2)CO[C@H]1CN(C)S(=O)(=O)c1ccc(Cl)cc1	inactive
CNC[C@@H]1Oc2cc(C#CC(C)(C)O)ccc2S(=O)(=O)N([C@@H](C)CO)C[C@H]1C	inactive
C[C@H]1CN([C@@H](C)CO)C(=O)c2cccc(NC(=O)C3CCOCC3)c2O[C@H]1CN(C)C(=O)NC1CCCCC1	inactive
COC(=O)[C@@H]1C(=O)NC[C@H]1c1ccccc1	inactive
COc1nc(=NC(=O)NS(=O)(=O)Nc2cccc3cccnc23)nc(OC)[nH]1	active
CNC(=NC#N)NCCSCc1nc[nH]c1C	inactive
C[C@@H]1CCCCO[C@@H](CN(C)C(=O)Nc2ccccc2)[C@@H](C)CN([C@@H](C)CO)C(=O)c2cc(NC(=O)c3ccccc3)ccc2O1	inactive
COc1ccc(S(=O)(=O)N(C)C[C@H]2OCCCC[C@H](C)Oc3ccc(NC(=O)Nc4ccc5c(c4)OCO5)cc3C(=O)N([C@H](C)CO)C[C@@H]2C)cc1	inactive
Cc1ccc(S(=O)(=O)N(C)C[C@@H]2Oc3ccc(N(C)C)cc3CC(=O)N([C@@H](C)CO)C[C@@H]2C)cc1	active
COc1ccc(S(=O)(=O)N(C)C[C@@H]2OCCCC[C@@H](C)Oc3ccc(NS(=O)(=O)c4ccc(Cl)cc4)cc3C(=O)N([C@H](C)CO)C[C@H]2C)cc1	active
C[C@H](CO)N1C[C@H](C)[C@@H](CN(C)Cc2ccccc2)Oc2ccc(NC(=O)Nc3cccc4ccccc34)cc2CC1=O	active
NCC[C@H]1CC[C@@H](NC(=O)Cc2ccncc2)[C@@H](CO)O1	inactive
C[C@@H]1CCCCO[C@H](CN(C)Cc2ccc(Cl)c(Cl)c2)[C@H](C)CN([C@@H](C)CO)C(=O)c2cc(NC(=O)Nc3ccccc3)ccc2O1	active
C[C@H](CO)N1C[C@H](C)[C@H](CN(C)Cc2ccc(C(F)(F)F)cc2)OCCCC[C@H](C)Oc2ccc(NC(=O)NC3CCCCC3)cc2C1=O	inactive
CCS(=O)(=O)Nc1ccc2c(c1)C(=O)N(C)[C@H]1CC[C@H](CC(=O)N[C@@H]3CCN(Cc4ccccc4)C3)O[C@H]1CO2	inactive
C[C@@H]1CN([C@@H](C)CO)S(=O)(=O)c2ccc(C#CC3CC3)cc2O[C@H]1CN(C)C(=O)C1CCCCC1	inactive
C[C@@H]1CN([C@H](C)CO)C(=O)c2cc(NS(=O)(=O)c3cccs3)ccc2O[C@@H](C)CCCCO[C@@H]1CN(C)Cc1ccc(C(=O)O)cc1	inactive
C[C@@H]1CN([C@H](C)CO)C(=O)Cc2cc(NC(=O)C3CCCCC3)ccc2O[C@@H]1CN(C)C(=O)Nc1ccc(C(F)(F)F)cc1	inactive
C[C@H]1CCCCO[C@H](CN(C)Cc2ccccc2)[C@@H](C)CN([C@@H](C)CO)C(=O)c2cc(NC(=O)Nc3cccc4ccccc34)ccc2O1	active
CNC[C@H]1Oc2ccc(NS(=O)(=O)c3cn(C)cn3)cc2C(=O)N([C@@H](C)CO)C[C@H]1C	inactive
CC1(C)[C@H]2C[C@@H](O[C@H]3O[C@@H](CO)[C@@H](O)[C@@H](O)[C@@H]3O)[C@@]1(C)C[C@@H]2O	inactive

SMILES	cytotoxicity call
COc1cc2c(cc1OC)CN(C(=O)[C@@H]1[C@H]3C(=O)O[C@H](c4ccccc4)[C@H](c4ccccc4)N3[C@H](c3ccc(O)cc3)[C@@]13C(=O)Nc1ccccc13)CC2	inactive
CN([C@@H](Cc1ccc(OS(=O)(=O)c2cccc3cnccc23)cc1)C(=O)N1CCN(c2ccccc2)CC1)S(=O)(=O)c1cccc2cnccc12	inactive
COC(=O)[C@@]12CC[C@@H](C)[C@@H](C)[C@@H]1C1=CC[C@H]3[C@@]4(C)CC[C@@H](OC(C)=O)C(C)(C)[C@@H]4CC[C@@]3(C)[C@@]1(C)CC2	inactive
C[C@H](CO)N1C[C@H](C)[C@H](CN(C)Cc2ccc(C(F)(F)F)cc2)OCCCC[C@H](C)Oc2ccc(NC(=O)Nc3ccc4c(c3)OCO4)cc2C1=O	inactive
C[C@H]1CN([C@@H](C)CO)S(=O)(=O)c2ccc(C#Cc3ccncc3)cc2O[C@@H]1CN(C)S(=O)(=O)c1ccc(F)cc1	inactive
COc1ccc(S(=O)(=O)N[C@H]2C=C[C@@H](CC(=O)NCCc3ccncc3)O[C@@H]2CO)cc1	inactive
C[C@H](CO)N1C[C@H](C)[C@@H](CN(C)C(=O)Nc2ccc(C(F)(F)F)cc2)Oc2ccc(NC(=O)C3CCCCC3)cc2CC1=O	inactive
CCS(=O)(=O)NCc1nccc(N(C)C)n1	inactive
C[C@@H]1CN([C@H](C)CO)C(=O)c2cc(NC(=O)CCN3CCOCC3)ccc2O[C@H]1CN(C)C(=O)Nc1ccc2c(c1)OCO2	active
C[C@H]1CN([C@@H](C)CO)C(=O)Cc2cc(NS(=O)(=O)c3ccc(F)cc3)ccc2O[C@H]1CN(C)Cc1ccc(-c2ccccc2)cc1	inactive
C[C@H](CO)N1C[C@H](C)[C@H](CN(C)C(=O)Nc2ccc(C(C)(C)C)cc2)OCc2cnnn2CCCC1=O	inactive
CCOC(=O)[C@H]1CC(C)=NNC1=O	inactive
NC1(C#Cc2cncc(C(=O)N3CCOCC3)c2)CCCCC1	inactive
C[C@H]1CCCCO[C@H](CN(C)C(=O)Nc2ccccc2)[C@@H](C)CN([C@@H](C)CO)C(=O)c2cc(NC(=O)Nc3ccc(F)cc3)ccc2O1	active
C[C@H]1CN([C@@H](C)CO)C(=O)c2cc(NC(=O)Nc3ccc(F)cc3)ccc2O[C@@H]1CN(C)Cc1ccc(Cl)c(Cl)c1	inactive
C[C@H]1CN([C@@H](C)CO)C(=O)c2cccc(NS(=O)(=O)c3cn(C)cn3)c2O[C@@H]1CN(C)C(=O)Nc1ccc(F)cc1	inactive
C[C@H]1CN([C@@H](C)CO)C(=O)c2cc(C#CC3(O)CCCC3)cnc2O[C@H]1CN(C)S(=O)(=O)c1cccc(F)c1	inactive
CNC[C@H]1Oc2cc(C#CC(C)(C)O)ccc2S(=O)(=O)N([C@H](C)CO)C[C@@H]1C	inactive
C[C@H](CO)N1C[C@H](C)[C@H](CN(C)S(=O)(=O)c2cn(C)cn2)Oc2ncc(-c3cccc(C(F)(F)F)c3)cc2C1=O	active
C[C@@H]1CN([C@@H](C)CO)C(=O)c2cccc(NC(=O)Nc3ccc(C(F)(F)F)cc3)c2O[C@H]1CN(C)S(=O)(=O)c1ccc(Cl)cc1	inactive
C[C@H](CO)N1C[C@H](C)[C@@H](CN(C)C(=O)Nc2ccccc2)OCCCC[C@H](C)Oc2ccc(NC(=O)C3CCCCC3)cc2C1=O	inactive
C[C@H]1CN([C@@H](C)CO)C(=O)Cc2cc(NC(=O)Nc3ccc(F)cc3)ccc2O[C@@H]1CN(C)Cc1ccc(-c2ccccc2)cc1	active
